Vif imaging: HIV Vif self-association inhibitors, primary screen, imaging, HEK293T, single point | inhibition, % at 7.49 µM | HEK293T cells, Vif self-association by quenched fluorescence, 24 h | hit rate 0.35% among 340,000 | AID 602346, 2012; in the data active = inhibition above about 50%, passing the limit was not always enough; inconclusive = no clear call, values can overlap the other calls; inactive = below about 31%
CaV13 ICDI inh: Primary screen for inhibitors of IQ motif and Ca2+-dependent inactivation inhibitor domain binding in CACNA1D, Förster resonance energy transfer in living cells, …. HEK cells, CFP/YFP FRET ICDI-IQ, plate reader, 10 min; percent FRET-ratio fall versus neutral wells. inhibition, % at 12.3 µM. hit rate 0.098% among 340,000. AID 743397;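 active = mean replicate inhibition of at least 30% and at least 1% of replicates passing that level; inconclusive = only one of the two criteria is met; inactive = neither criterion is met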;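 also: 0% = median of the neutral control wells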
Glyco luc inh: increase of ERlucT glycosylation luciferase signal, primary screen, N-linked glycosylation inhibitor project, D54 ERlucT cells, luminescence, set 2; D54 ERlucT glycosylation luciferase reporter, 24 h; percent of 100 nM tunicamycin response; reporter increase, % at 12.5 µM; hit rate 0.23% among 360,000; AID 588692, 2011;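 active = mean luciferase reporter signal, scaled so untreated is 0 and the glycosylation-blocking control 100, at or above a set limit in every replicate; inconclusive = mean reaches the limit but not every replicate does; inactive = mean below the limit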;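 also: luciferase carries N-glycosylation sites so blocking glycosylation raises the light; 0% = median of neutral control wells and 100% = median of 100 nM tunicamycin wells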
Pemphigus Ab inh: inhibitors of pemphigus antibody binding to DSG3, primary screen, biochemical, bead-based, flow cytometry, scFv-GFP; AID 588358, 2011; Desmoglein-3 (Homo sapiens), P32926; hit rate 0.48% among 310,000; DSG3-coupled beads, scFv-anti-DSG3-GFP binding; hits give low values; binding (percent of control), % at 10 µM;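 active = binding more than 3 SD below its plate's average and above zero; inconclusive = below that plate limit but binding exactly zero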;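 also: hits lower antibody fragment binding to DSG3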
NSD2 inh: NSD2 histone methyltransferase inhibitors, primary screen, biochemical, AlphaScreen, single concentration, set 2 | inhibition, % at 12.5 µM | NSD2 peptide methylation, 120 min | hit rate 0.54% among 310,000; in the data active = inhibition above about 50%
ATG4B inh: ATG4B protease inhibitors, primary screen, biochemical, fluorescence, uHTS. Cysteine protease ATG4B (Homo sapiens), Q9Y4P1. inhibition, % at 8.33 µM. ATG4B cleavage of LC3-PLA2, NBD-HPC fluorescence, 1 h. AID 504462, 2011. hit rate 0.51% among 340,000; in the data active = inhibition above about 40%
An asterisk follows results filed as active; ? = inconclusive; . = not tested or not shown; + = active, no number. Compounds with a hit are over-represented: about 1.9% of the library has one in this group of screens.

SMILES | Vif imaging | CaV13 ICDI inh | Glyco luc inh | Pemphigus Ab inh | NSD2 inh | ATG4B inh
O=S(=O)(c1ccc(Cl)cc1)N1CCc2ccccc21 | -1 | -5 | -3 | 151 | -4 | -3
CC(=O)c1sc(N/N=C\c2ccc(N(C)C)cc2)nc1C | -1 | + | -8 | 120 | -4 | -3
Cc1ccc(OCCNC(=O)C(=O)NCc2ccco2)cc1 | 7 | 0 | 26* | 96 | -5 | 5
Cc1ccc(O)c(C(=O)c2cnn(C(=O)Cc3csc(C)n3)c2)c1 | -8 | -4 | -6 | 115 | 1 | 43*
COc1ccccc1CNC(=O)CSc1nc(C)cs1 | -4 | -5 | 1 | 98 | -2 | 11
CCCCn1c(Oc2ccc(C(=O)OC)cc2)nc2c1c(=O)n(C)c(=O)n2C | -3 | . | -1 | 95 | 2 | -5
CCN(CCCNC(=O)C1c2ccccc2C(=O)N(CCOC)C1c1ccc(F)cc1)Cc1ccccc1 (stereo not drawn) | 8 | -4 | -1 | 101 | 4 | 4
CC(C)(C)P(=O)(CO)c1ccccc1 (stereo not drawn) | -1 | -4 | 3 | 103 | 2 | -4
CCOc1ccc(N2CSC(=S)N(c3ccc(OCC)cc3)C2)cc1 | 11 | -20 | 1 | 76* | 1 | 1
CC(=O)Nc1cccc(-c2ccnc3c2CC(C)(C(=O)NCCC(F)(F)F)O3)c1 (stereo not drawn) | -7 | -5 | 25* | . | -1 | .
O=C(CN(Cc1ccco1)C(=O)c1nsc(Cl)c1Cl)NC1CCCCC1 | 6 | -10 | -3 | . | 3 | 2
c1coc(C2=Nc3cccc4cccc(c34)N2)c1 | 22 | 8 | 2 | 78* | 11 | -10
COc1ccc(C(=O)CSc2nn3c(=O)c(C(C)(C)C)nnc3s2)cc1 | -3 | . | 34* | 100 | 1 | -20
COc1cc2c(cc1OC)C(c1cc3cc(C)ccc3[nH]c1=O)N(C(=O)c1ccco1)CC2 (stereo not drawn) | 10 | -7 | 2 | 87 | 8 | -8
Cc1ccccc1C(=O)Nc1nnc(S(=O)(=O)N2CCCCCC2)s1 | . | -6 | 1 | -6.6* | . | 2
CC(C)NC(=O)C(c1ccc(F)cc1)N(C(=O)CCC(=O)Nc1ccccn1)c1cccc(F)c1 (stereo not drawn) | 74* | -4 | 0 | 113 | 1 | -4
CCOC(=O)N/N=C/c1cn(Cc2ccc(Cl)cc2)c2ccccc12 | 1 | -4 | -13 | -28* | -1 | 14
Oc1ccccc1-c1nnc(COc2ccc(Cl)cc2Cl)o1 | 6 | 4 | -1 | 66* | . | 2
CC(C)CCNc1ncnc2c1nnn2Cc1ccccc1Cl | -7 | -4 | 1 | 84* | 0 | 3
COc1ccc([C@H]2OC(=O)C[C@H]2C(=O)N2CCCC2)cc1OC | . | . | . | . | -8 | .
COc1ccc([C@H]2CC(=O)C=C(c3c(OC)cccc3OC)C2)cc1 | . | -6 | 29* | 95 | . | 3
CCN(C(=O)CSc1ncnc2sc(C)c(C)c12)C1CCS(=O)(=O)C1 (stereo not drawn) | -6 | . | -1 | 95 | . | 2
O=C(O)c1cccc(-n2nc(-c3ccc(Cl)c([N+](=O)[O-])c3)c3ccccc3c2=O)c1 | 0 | -3 | -2 | 90 | 6 | -1
COc1ccc(-n2c(SCC(=O)N3CCCCC3)nc3ccccc3c2=O)cc1 | 9 | -17 | 1 | 95 | -2 | 16
Cc1cccc2c(N)c3c(nc12)N(C)CC3 | -4 | -20 | 30* | 112 | 15 | -2
SMILES | Vif imaging | CaV13 ICDI inh | Glyco luc inh | Pemphigus Ab inh | NSD2 inh | ATG4B inh
COc1ccccc1C1(CCNS(=O)(=O)c2ccc(C)cc2)CCOC(C(C)C)C1 (stereo not drawn) | -4 | -7 | -5 | 96 | -2 | 1
COc1ccc(OCc2cnc(Cl)s2)cc1 | 55* | . | -1 | 96 | -1 | -7
CCn1cc(C(=O)OCc2ccccc2)c(=O)c2ccc(C)nc21 | 9 | -4 | -1 | 103 | 0 | 3
O=C1N/C(=C/c2ccc(N3CCCC3)cc2)C(=O)N1c1ccccc1 | 6 | -3 | -1 | 105 | -2 | 10
CCOC(=O)CN1C(=O)C(=O)N(Cc2c(Cl)cccc2Cl)C1=O | -9 | -2 | 2 | 102 | -2 | 9
O=C(c1ccc(F)cc1)c1cn[nH]c1-c1ccccc1O | 7 | -3 | 1 | 101 | -3 | -2
COc1ccc(-c2nc(CS(=O)CC(=O)NCc3ccco3)c(C)o2)cc1OC (stereo not drawn) | -2 | -7 | 0 | 112 | . | -12
O=C(COC(=O)[C@H](Cc1ccccc1)NC(=O)c1cccs1)Nc1c(Cl)cccc1Cl | -2 | -17 | 1 | 103 | 3 | -1
O=[N+]([O-])c1ccc(N/N=C/c2sc(N3CCOCC3)nc2-c2ccccc2)c(S(=O)(=O)Nc2ccc(Cl)cc2)c1 | -4 | -105 | -17 | 136 | 3 | 13
CC(=O)N1c2ccc(S(=O)(=O)N3CCCC(C(=O)N4CCC(C)CC4)C3)cc2CC1C (stereo not drawn) | -12 | -5 | 1 | -9.0* | . | -4
Cc1ccc2c(c1)-c1c(cnn1CC(=O)Nc1ccccc1N1CCN(C)CC1)CO2 | 4 | 46* | -3 | 118 | . | -4
CC(=O)c1sc(-c2ccccc2)cc1NS(=O)(=O)c1ccccc1 | -6 | -5 | 2 | 75* | -4 | -1
COc1cc2c(cc1OC)C(c1ccccc1)N(C(=O)c1ccco1)CC2 (stereo not drawn) | 20 | -2 | 34* | 108 | . | -4
COc1cccc(/C=C2\SC(=S)N(CCC(=O)N3CCCCC3)C2=O)c1 | 3 | -7 | 39* | . | -2 | -5
CCOC(=O)N(C)[C@H]1C[C@H]2c3cc(-c4ccccc4C)ccc3CCN2C[C@H]1[C@H](C)O | . | -4 | . | . | . | .
CCc1ccccc1S(=O)(=O)Cc1ccc(C(=O)N2CCN(c3ccccc3OC)CC2)o1 | -29 | 55* | -1 | 106 | . | -10
COc1cccc(/C=N/Nc2nc(Nc3ccccc3)nc(-n3nc(C)cc3C)n2)c1O | . | . | -13 | 100 | 21 | 12
CCCN=C(C)c1c(-c2ccccc2)[nH]n(-c2nc3ccccc3s2)c1=O | 0 | -3 | 0 | 102 | 27 | -19
COCCN(CC1CCCN(C2Cc3ccccc3C2)C1)C(=O)CCC(F)(F)F (stereo not drawn) | 14 | -4 | 2 | 104 | 0 | -5
Cc1ccc2c(c1)C(=O)N(CCCCO)C2=O | 7 | -2 | 1 | 69* | . | 7
CC(=O)/C=C1/SC(CC(=O)O)C(=O)N1c1ccccc1 (stereo not drawn) | -2 | -5 | -1 | 97 | 115* | 7

Compound activity (PubChem BioAssay)
